Measured values reported in publication PMC11062922 (Nature Chemical Biology, 2023).
Read-outs that look alike come from different tables or passages of the source.

Tests used:
RET = details: read-out: apparent Kd, n = 1
RPS6KA4 = details: read-out: apparent Kd, n = 1
[1] = compound concentrations:100 nM and 1000 nM (sheet 'Lestaurtinib' of Supplementary Table 1),run:Lestaurtinib_02438_R1,Plate:MR008
[2] = compound concentrations:100 nM and 1000 nM (sheet 'Lestaurtinib' of Supplementary Table 1),run:Lestaurtinib_02438_R3,Plate:MR008
[3] = compound concentrations:100 nM and 1000 nM (sheet 'Lestaurtinib' of Supplementary Table 1),run:Lestaurtinib_02443_R1,Plate:MR009
[4] = compound concentrations:100 nM and 1000 nM (sheet 'Lestaurtinib' of Supplementary Table 1),run:Lestaurtinib_02473_R3,Plate:MR010
[5] = compound concentrations:100 nM and 1000 nM (sheet 'Lestaurtinib' of Supplementary Table 1),run:Lestaurtinib_02482_R3,Plate:MR011
[6] = compound concentrations:100 nM and 1000 nM (sheet 'Lestaurtinib' of Supplementary Table 1),run:Lestaurtinib_02487_R2,Plate:MR012
[7] = compound concentrations:100 nM and 1000 nM (sheet 'Lestaurtinib' of Supplementary Table 1),run:Lestaurtinib_02487_R3,Plate:MR012
[8] = compound concentrations:100 nM and 1000 nM (sheet 'Lestaurtinib' of Supplementary Table 1),run:Lestaurtinib_02496_R1,Plate:MR013
[9] = compound concentrations:100 nM and 1000 nM (sheet 'Lestaurtinib' of Supplementary Table 1),run:Lestaurtinib_02566_R1,Plate:MR014
[10] = compound concentrations:100 nM and 1000 nM (sheet 'Lestaurtinib' of Supplementary Table 1),run:Lestaurtinib_02577_R1,Plate:MR016
[11] = compound concentrations:100 nM and 1000 nM (sheet 'Lestaurtinib' of Supplementary Table 1),run:Lestaurtinib_02584_R3,Plate:MR017
[12] = compound concentrations:100 nM and 1000 nM (sheet 'Lestaurtinib' of Supplementary Table 1),run:Lestaurtinib_02601_R2,Plate:MR018

Lestaurtinib
potency estimated from few doses (RET; compound concentrations:100 nM and 1000 nM (sheet 'Lestaurtinib' of Supplementary Table 1),run:Lestaurtinib_02437_R2,Plate:MR007): 146 nM
potency estimated from few doses (RET; compound concentrations:100 nM and 1000 nM (sheet 'Lestaurtinib' of Supplementary Table 1),run:Lestaurtinib_02437_R3,Plate:MR007): 23.5 nM
potency estimated from few doses (RET; [1]): 279 nM
potency estimated from few doses (RET; compound concentrations:100 nM and 1000 nM (sheet 'Lestaurtinib' of Supplementary Table 1),run:Lestaurtinib_02438_R2,Plate:MR008): 286 nM
potency estimated from few doses (RET; [2]): 304 nM
potency estimated from few doses (RET; [3]): 248 nM
potency estimated from few doses (RET; compound concentrations:100 nM and 1000 nM (sheet 'Lestaurtinib' of Supplementary Table 1),run:Lestaurtinib_02443_R3,Plate:MR009): 140 nM
potency estimated from few doses (RET; compound concentrations:100 nM and 1000 nM (sheet 'Lestaurtinib' of Supplementary Table 1),run:Lestaurtinib_02473_R2,Plate:MR010): 244 nM
potency estimated from few doses (RET; [4]): 60 nM
potency estimated from few doses (RET; compound concentrations:100 nM and 1000 nM (sheet 'Lestaurtinib' of Supplementary Table 1),run:Lestaurtinib_02482_R1,Plate:MR011): 239 nM
potency estimated from few doses (RET; [5]): 209 nM
potency estimated from few doses (RET; [6]): 140 nM
potency estimated from few doses (RET; [7]): 213 nM
potency estimated from few doses (RET; [8]): 219 nM
potency estimated from few doses (RET; compound concentrations:100 nM and 1000 nM (sheet 'Lestaurtinib' of Supplementary Table 1),run:Lestaurtinib_02496_R3,Plate:MR013): 141 nM
potency estimated from few doses (RET; [9]): 277 nM
potency estimated from few doses (RET; compound concentrations:100 nM and 1000 nM (sheet 'Lestaurtinib' of Supplementary Table 1),run:Lestaurtinib_02566_R3,Plate:MR014): 244 nM
potency estimated from few doses (RET; compound concentrations:100 nM and 1000 nM (sheet 'Lestaurtinib' of Supplementary Table 1),run:Lestaurtinib_02572_R3,Plate:MR015): 307 nM
potency estimated from few doses (RET; [10]): 242 nM
potency estimated from few doses (RET; compound concentrations:100 nM and 1000 nM (sheet 'Lestaurtinib' of Supplementary Table 1),run:Lestaurtinib_02577_R2,Plate:MR016): 142 nM
potency estimated from few doses (RET; compound concentrations:100 nM and 1000 nM (sheet 'Lestaurtinib' of Supplementary Table 1),run:Lestaurtinib_02577_R3,Plate:MR016): 218 nM
potency estimated from few doses (RET; [11]): 142 nM
potency estimated from few doses (RET; [12]): 235 nM
potency estimated from few doses (RET; compound concentrations:100 nM and 1000 nM (sheet 'Lestaurtinib' of Supplementary Table 1),run:Lestaurtinib_02601_R3,Plate:MR018): 62.4 nM
potency estimated from few doses (RET; compound concentrations:100 nM and 1000 nM (sheet 'Lestaurtinib' of Supplementary Table 1),run:Lestaurtinib_02606_R1,Plate:MR019): 211 nM
potency estimated from few doses (RET; compound concentrations:100 nM and 1000 nM (sheet 'Lestaurtinib' of Supplementary Table 1),run:Lestaurtinib_02624_R1,Plate:MR020): 141 nM
potency estimated from few doses (RET; compound concentrations:100 nM and 1000 nM (sheet 'Lestaurtinib' of Supplementary Table 1),run:Lestaurtinib_02624_R3,Plate:MR020): 229 nM
potency estimated from few doses (RET; compound concentrations:100 nM and 1000 nM (sheet 'Lestaurtinib' of Supplementary Table 1),run:Lestaurtinib_02724_R1,Plate:MR021): 275 nM
potency estimated from few doses (RET; compound concentrations:100 nM and 1000 nM (sheet 'Lestaurtinib' of Supplementary Table 1),run:Lestaurtinib_02724_R2,Plate:MR021): 268 nM
potency estimated from few doses (RET; compound concentrations:100 nM and 1000 nM (sheet 'Lestaurtinib' of Supplementary Table 1),run:Lestaurtinib_02724_R3,Plate:MR021): 153 nM
potency estimated from few doses (RET; compound concentrations:100 nM and 1000 nM (sheet 'Lestaurtinib' of Supplementary Table 1),run:Lestaurtinib_02741_R1,Plate:MR023): 279 nM
potency estimated from few doses (RET; compound concentrations:100 nM and 1000 nM (sheet 'Lestaurtinib' of Supplementary Table 1),run:Lestaurtinib_02741_R2,Plate:MR023): 279 nM
potency estimated from few doses (RET; compound concentrations:100 nM and 1000 nM (sheet 'Lestaurtinib' of Supplementary Table 1),run:Lestaurtinib_02741_R3,Plate:MR023): 315 nM
potency estimated from few doses (RET; compound concentrations:100 nM and 1000 nM (sheet 'Lestaurtinib' of Supplementary Table 1),run:Lestaurtinib_02748_R1,Plate:MR024): 135 nM
potency estimated from few doses (RET; compound concentrations:100 nM and 1000 nM (sheet 'Lestaurtinib' of Supplementary Table 1),run:Lestaurtinib_02748_R2,Plate:MR024): 269 nM
potency estimated from few doses (RET; compound concentrations:100 nM and 1000 nM (sheet 'Lestaurtinib' of Supplementary Table 1),run:Lestaurtinib_02765_R1,Plate:MR026): 320 nM
potency estimated from few doses (RET; compound concentrations:100 nM and 1000 nM (sheet 'Lestaurtinib' of Supplementary Table 1),run:Lestaurtinib_02765_R3,Plate:MR026): 323 nM
potency estimated from few doses (RET; compound concentrations:100 nM and 1000 nM (sheet 'Lestaurtinib' of Supplementary Table 1),run:Lestaurtinib_02766_R3,Plate:MR027): 258 nM
potency estimated from few doses (RET; compound concentrations:100 nM and 1000 nM (sheet 'Lestaurtinib' of Supplementary Table 1),run:Lestaurtinib_02768_R3,Plate:MR028): 135 nM
potency estimated from few doses (RET; compound concentrations:100 nM and 1000 nM (sheet 'Lestaurtinib' of Supplementary Table 1),run:Lestaurtinib_02795_R2,Plate:MR022): 286 nM
potency estimated from few doses (RET; compound concentrations:100 nM and 1000 nM (sheet 'Lestaurtinib' of Supplementary Table 1),run:Lestaurtinib_02795_R3,Plate:MR022): 300 nM
potency estimated from few doses (RET; compound concentrations:100 nM and 1000 nM (sheet 'Lestaurtinib' of Supplementary Table 1),run:Lestaurtinib_02802_R1,Plate:MR029): 137 nM
potency estimated from few doses (RET; compound concentrations:100 nM and 1000 nM (sheet 'Lestaurtinib' of Supplementary Table 1),run:Lestaurtinib_02802_R3,Plate:MR029): 34.2 nM
potency estimated from few doses (RET; compound concentrations:100 nM and 1000 nM (sheet 'Lestaurtinib' of Supplementary Table 1),run:Lestaurtinib_03252_R1,Plate:MR032): 253 nM
potency estimated from few doses (RET; compound concentrations:100 nM and 1000 nM (sheet 'Lestaurtinib' of Supplementary Table 1),run:Lestaurtinib_03260_R3,Plate:MR033): 277 nM
potency estimated from few doses (RPS6KA4; compound concentrations:100 nM and 1000 nM (sheet 'Lestaurtinib' of Supplementary Table 1),run:Lestaurtinib_02339_R2,Plate:MR001): 873 nM
potency estimated from few doses (RPS6KA4; compound concentrations:100 nM and 1000 nM (sheet 'Lestaurtinib' of Supplementary Table 1),run:Lestaurtinib_02339_R3,Plate:MR001): 1210 nM
potency estimated from few doses (RPS6KA4; compound concentrations:100 nM and 1000 nM (sheet 'Lestaurtinib' of Supplementary Table 1),run:Lestaurtinib_02364_R2,Plate:MR002): 886 nM
potency estimated from few doses (RPS6KA4; compound concentrations:100 nM and 1000 nM (sheet 'Lestaurtinib' of Supplementary Table 1),run:Lestaurtinib_02367_R1,Plate:MR003): 1240 nM
potency estimated from few doses (RPS6KA4; compound concentrations:100 nM and 1000 nM (sheet 'Lestaurtinib' of Supplementary Table 1),run:Lestaurtinib_02367_R2,Plate:MR003): 1330 nM
potency estimated from few doses (RPS6KA4; compound concentrations:100 nM and 1000 nM (sheet 'Lestaurtinib' of Supplementary Table 1),run:Lestaurtinib_02367_R3,Plate:MR003): 989 nM
potency estimated from few doses (RPS6KA4; compound concentrations:100 nM and 1000 nM (sheet 'Lestaurtinib' of Supplementary Table 1),run:Lestaurtinib_02381_R1,Plate:MR004): 884 nM
potency estimated from few doses (RPS6KA4; compound concentrations:100 nM and 1000 nM (sheet 'Lestaurtinib' of Supplementary Table 1),run:Lestaurtinib_02407_R1,Plate:MR005): 1340 nM
potency estimated from few doses (RPS6KA4; compound concentrations:100 nM and 1000 nM (sheet 'Lestaurtinib' of Supplementary Table 1),run:Lestaurtinib_02407_R2,Plate:MR005): 1630 nM
potency estimated from few doses (RPS6KA4; compound concentrations:100 nM and 1000 nM (sheet 'Lestaurtinib' of Supplementary Table 1),run:Lestaurtinib_02422_R1,Plate:MR006): 975 nM
potency estimated from few doses (RPS6KA4; compound concentrations:100 nM and 1000 nM (sheet 'Lestaurtinib' of Supplementary Table 1),run:Lestaurtinib_02437_R1,Plate:MR007): 1320 nM
potency estimated from few doses (RPS6KA4; [1]): 769 nM
potency estimated from few doses (RPS6KA4; [2]): 1350 nM
potency estimated from few doses (RPS6KA4; [3]): 864 nM
potency estimated from few doses (RPS6KA4; [4]): 1240 nM
potency estimated from few doses (RPS6KA4; compound concentrations:100 nM and 1000 nM (sheet 'Lestaurtinib' of Supplementary Table 1),run:Lestaurtinib_02482_R2,Plate:MR011): 1340 nM
potency estimated from few doses (RPS6KA4; [5]): 924 nM
potency estimated from few doses (RPS6KA4; compound concentrations:100 nM and 1000 nM (sheet 'Lestaurtinib' of Supplementary Table 1),run:Lestaurtinib_02487_R1,Plate:MR012): 680 nM
potency estimated from few doses (RPS6KA4; [6]): 745 nM
potency estimated from few doses (RPS6KA4; [7]): 950 nM
potency estimated from few doses (RPS6KA4; [8]): 877 nM
potency estimated from few doses (RPS6KA4; compound concentrations:100 nM and 1000 nM (sheet 'Lestaurtinib' of Supplementary Table 1),run:Lestaurtinib_02496_R2,Plate:MR013): 822 nM
potency estimated from few doses (RPS6KA4; [9]): 1360 nM
potency estimated from few doses (RPS6KA4; compound concentrations:100 nM and 1000 nM (sheet 'Lestaurtinib' of Supplementary Table 1),run:Lestaurtinib_02566_R2,Plate:MR014): 971 nM
potency estimated from few doses (RPS6KA4; compound concentrations:100 nM and 1000 nM (sheet 'Lestaurtinib' of Supplementary Table 1),run:Lestaurtinib_02572_R2,Plate:MR015): 1240 nM
potency estimated from few doses (RPS6KA4; [10]): 1370 nM
potency estimated from few doses (RPS6KA4; [11]): 1210 nM
potency estimated from few doses (RPS6KA4; [12]): 1330 nM
